Experimental data reported in the supplement of paper PMC10849652.
Targets with a hit are over-represented here; the source holds about 7,900 in all. About 0.6% of all pairs of compound and target were hits.

Compound: CCCS(=O)(=O)Nc1ccc(F)c(C(=O)c2c[nH]c3ncc(-c4ccc(Cl)cc4)cc23)c1F [vemurafenib]
Test: log2 fold change, soluble protein after heating vs DMSO (PISA); higher = thermal stabilisation; K562 cells, 10 uM, 30 min; active = over 0.2 and 3.5 SD of the protein, either way, in both replicates (recomputed)
Summary of the method: (§1)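 Soluble protein was quantified by TMTpro 16plex LC-MS/MS after channel sums were equalised. It was obtained as the supernatant after 21,000xg for 90 min from pooled aliquots of K562 cells (2×10^6 cells/mL, 10 μM compound, 30 min) heated for 3 min across 48°C-58°C and extracted in PBS with 0.5% NP-40 at 4°C. Thermal stability values are relative to control samples and come from duplicates. They are given as log2 fold changes.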

Sequence of UniProt Q00535 (Q00535 whole entry, looked up): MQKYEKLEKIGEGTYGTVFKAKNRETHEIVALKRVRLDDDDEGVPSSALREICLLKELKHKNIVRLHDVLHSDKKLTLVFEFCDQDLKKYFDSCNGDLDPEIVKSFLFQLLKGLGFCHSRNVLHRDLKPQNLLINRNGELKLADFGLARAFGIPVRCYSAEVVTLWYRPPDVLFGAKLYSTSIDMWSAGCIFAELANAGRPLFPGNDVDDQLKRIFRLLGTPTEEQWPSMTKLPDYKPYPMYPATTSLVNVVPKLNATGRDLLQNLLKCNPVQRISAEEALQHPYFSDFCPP
Sequence of UniProt Q96G28 (Q96G28 whole entry, looked up): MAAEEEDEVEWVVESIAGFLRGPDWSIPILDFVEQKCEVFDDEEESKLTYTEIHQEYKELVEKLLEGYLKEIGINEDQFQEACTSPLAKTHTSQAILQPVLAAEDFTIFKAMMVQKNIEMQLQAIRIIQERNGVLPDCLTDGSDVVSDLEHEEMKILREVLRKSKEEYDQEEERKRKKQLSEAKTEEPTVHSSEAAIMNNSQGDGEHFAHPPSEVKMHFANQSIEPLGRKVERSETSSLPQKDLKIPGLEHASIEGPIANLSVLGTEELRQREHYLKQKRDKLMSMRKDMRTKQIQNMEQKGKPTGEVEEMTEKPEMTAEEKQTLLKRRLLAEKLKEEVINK
Sequence of UniProt Q9BSQ5 (Q9BSQ5 whole entry, looked up): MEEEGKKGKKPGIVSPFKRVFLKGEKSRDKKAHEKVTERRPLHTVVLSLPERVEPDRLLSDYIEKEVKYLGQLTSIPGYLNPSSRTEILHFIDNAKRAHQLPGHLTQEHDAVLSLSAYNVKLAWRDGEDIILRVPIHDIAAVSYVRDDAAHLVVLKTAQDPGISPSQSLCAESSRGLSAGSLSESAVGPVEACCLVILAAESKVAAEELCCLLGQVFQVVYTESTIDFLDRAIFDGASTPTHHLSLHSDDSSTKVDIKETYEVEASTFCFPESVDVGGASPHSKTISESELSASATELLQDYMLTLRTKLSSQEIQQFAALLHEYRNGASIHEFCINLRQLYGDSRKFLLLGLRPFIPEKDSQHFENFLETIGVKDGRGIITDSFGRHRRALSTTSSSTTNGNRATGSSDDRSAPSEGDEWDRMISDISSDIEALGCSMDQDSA
Sequence of UniProt Q96LT7 (Q96LT7 whole entry, looked up): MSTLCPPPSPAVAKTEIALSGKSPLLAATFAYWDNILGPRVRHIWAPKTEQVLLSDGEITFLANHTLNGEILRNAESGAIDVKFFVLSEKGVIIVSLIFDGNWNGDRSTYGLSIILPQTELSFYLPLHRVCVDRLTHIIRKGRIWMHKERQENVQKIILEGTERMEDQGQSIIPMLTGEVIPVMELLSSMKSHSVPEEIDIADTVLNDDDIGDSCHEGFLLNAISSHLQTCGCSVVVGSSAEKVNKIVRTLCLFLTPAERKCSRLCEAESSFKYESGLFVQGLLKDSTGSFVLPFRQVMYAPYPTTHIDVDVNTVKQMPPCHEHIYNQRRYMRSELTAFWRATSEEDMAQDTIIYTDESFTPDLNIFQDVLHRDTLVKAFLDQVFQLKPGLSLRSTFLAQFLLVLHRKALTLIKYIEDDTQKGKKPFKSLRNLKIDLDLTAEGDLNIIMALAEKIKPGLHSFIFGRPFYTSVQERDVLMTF
Sequence of UniProt Q92851 (Q92851 whole entry, looked up): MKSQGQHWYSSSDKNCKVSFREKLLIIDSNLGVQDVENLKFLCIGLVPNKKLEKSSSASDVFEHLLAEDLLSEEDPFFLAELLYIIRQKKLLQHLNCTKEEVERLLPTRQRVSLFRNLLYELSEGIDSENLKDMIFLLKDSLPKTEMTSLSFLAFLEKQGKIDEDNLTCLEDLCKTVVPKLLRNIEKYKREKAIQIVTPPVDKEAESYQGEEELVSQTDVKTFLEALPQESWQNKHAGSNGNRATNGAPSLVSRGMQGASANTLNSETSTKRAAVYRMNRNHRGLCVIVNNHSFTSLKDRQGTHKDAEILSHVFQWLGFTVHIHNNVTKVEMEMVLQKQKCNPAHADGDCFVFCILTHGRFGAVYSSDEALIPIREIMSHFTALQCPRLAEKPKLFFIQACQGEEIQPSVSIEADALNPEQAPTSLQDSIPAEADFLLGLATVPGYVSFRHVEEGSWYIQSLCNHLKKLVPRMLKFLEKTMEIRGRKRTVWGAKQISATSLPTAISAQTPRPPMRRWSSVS
Sequence of UniProt Q9UNS2 (Q9UNS2 whole entry, looked up): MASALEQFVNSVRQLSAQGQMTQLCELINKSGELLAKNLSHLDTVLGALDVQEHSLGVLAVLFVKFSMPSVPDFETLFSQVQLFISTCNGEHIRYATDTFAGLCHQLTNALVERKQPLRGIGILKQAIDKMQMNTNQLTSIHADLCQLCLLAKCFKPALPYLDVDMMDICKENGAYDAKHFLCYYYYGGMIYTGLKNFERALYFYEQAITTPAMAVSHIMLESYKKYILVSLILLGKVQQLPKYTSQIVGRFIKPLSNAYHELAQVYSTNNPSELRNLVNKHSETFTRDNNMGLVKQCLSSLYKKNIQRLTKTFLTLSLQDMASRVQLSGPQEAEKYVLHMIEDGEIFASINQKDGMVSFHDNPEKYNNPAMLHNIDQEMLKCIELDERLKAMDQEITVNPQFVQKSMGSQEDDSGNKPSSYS
Sequence of UniProt Q00537 (Q00537 whole entry, looked up): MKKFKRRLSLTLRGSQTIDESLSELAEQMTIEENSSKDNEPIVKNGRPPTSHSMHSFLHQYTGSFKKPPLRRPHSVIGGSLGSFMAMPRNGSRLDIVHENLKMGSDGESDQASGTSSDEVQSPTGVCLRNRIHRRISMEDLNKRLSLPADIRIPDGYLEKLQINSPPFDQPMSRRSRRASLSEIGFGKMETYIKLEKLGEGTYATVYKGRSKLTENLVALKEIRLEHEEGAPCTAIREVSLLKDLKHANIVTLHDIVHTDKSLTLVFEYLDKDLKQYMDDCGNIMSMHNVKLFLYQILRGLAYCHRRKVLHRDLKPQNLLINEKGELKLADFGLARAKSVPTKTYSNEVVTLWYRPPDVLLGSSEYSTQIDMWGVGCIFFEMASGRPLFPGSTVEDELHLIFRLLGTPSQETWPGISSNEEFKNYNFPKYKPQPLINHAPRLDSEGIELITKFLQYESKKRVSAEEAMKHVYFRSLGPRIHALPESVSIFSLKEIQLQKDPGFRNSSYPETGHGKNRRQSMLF
Sequence of UniProt P49336 (P49336 whole entry, looked up): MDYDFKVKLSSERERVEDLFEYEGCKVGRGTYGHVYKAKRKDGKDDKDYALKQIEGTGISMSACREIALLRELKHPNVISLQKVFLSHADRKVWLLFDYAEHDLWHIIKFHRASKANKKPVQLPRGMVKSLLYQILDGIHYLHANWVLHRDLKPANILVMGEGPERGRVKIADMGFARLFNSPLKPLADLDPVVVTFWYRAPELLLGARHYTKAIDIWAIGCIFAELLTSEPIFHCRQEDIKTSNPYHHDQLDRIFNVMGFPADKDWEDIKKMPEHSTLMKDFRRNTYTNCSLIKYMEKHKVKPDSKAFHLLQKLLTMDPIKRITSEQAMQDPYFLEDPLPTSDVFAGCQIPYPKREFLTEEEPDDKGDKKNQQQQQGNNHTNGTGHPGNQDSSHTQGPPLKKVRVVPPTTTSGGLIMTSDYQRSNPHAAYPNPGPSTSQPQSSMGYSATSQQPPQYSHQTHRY
Sequence of UniProt Q9BWU1 (Q9BWU1 whole entry, looked up): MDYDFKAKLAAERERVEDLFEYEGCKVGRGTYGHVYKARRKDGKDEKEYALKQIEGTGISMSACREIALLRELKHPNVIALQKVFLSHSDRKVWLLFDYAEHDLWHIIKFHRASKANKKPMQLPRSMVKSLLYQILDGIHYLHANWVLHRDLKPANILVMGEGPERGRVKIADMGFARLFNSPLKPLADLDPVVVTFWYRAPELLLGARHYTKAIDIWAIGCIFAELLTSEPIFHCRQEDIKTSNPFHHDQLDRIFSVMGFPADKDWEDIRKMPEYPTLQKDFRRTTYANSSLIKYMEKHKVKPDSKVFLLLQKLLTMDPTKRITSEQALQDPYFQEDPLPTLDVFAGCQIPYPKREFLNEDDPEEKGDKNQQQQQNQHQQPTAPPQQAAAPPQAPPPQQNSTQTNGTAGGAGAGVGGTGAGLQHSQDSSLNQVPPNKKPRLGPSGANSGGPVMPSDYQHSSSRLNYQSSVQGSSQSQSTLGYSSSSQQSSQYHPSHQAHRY
Sequence of UniProt Q92828 (Q92828 whole entry, looked up): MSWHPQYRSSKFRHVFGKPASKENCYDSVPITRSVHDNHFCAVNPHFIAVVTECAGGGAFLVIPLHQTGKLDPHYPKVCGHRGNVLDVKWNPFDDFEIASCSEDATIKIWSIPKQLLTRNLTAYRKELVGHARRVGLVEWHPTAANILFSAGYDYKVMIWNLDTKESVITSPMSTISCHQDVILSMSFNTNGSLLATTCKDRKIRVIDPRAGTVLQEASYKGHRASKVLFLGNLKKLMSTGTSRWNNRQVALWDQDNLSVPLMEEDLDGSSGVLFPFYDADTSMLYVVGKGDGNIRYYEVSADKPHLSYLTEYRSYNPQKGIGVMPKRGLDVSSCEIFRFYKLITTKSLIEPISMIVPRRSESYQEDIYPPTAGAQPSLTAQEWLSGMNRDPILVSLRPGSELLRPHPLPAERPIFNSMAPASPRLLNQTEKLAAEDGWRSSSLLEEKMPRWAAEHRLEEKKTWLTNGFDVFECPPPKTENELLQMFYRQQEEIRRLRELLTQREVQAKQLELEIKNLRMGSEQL
Sequence of UniProt P24311 (P24311 whole entry, looked up): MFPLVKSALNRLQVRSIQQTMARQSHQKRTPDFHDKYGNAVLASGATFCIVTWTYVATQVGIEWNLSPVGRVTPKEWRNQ
Sequence of UniProt Q9UBY8 (Q9UBY8 whole entry, looked up): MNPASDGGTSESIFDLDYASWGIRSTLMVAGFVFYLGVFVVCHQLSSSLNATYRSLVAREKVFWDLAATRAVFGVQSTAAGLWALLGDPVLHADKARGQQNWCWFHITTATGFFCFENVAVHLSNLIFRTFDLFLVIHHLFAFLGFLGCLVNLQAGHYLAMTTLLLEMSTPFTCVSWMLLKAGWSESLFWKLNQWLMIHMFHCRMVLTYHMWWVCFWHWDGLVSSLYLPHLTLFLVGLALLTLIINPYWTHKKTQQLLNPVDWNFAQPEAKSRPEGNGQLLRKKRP

log2 fold change, inactive:
CFAP36 isoform 2 (UniProt Q96G28) -0.041, CENPE (UniProt Q02224) 0.047, CASP10 isoform 4 (UniProt Q92851) -0.015, COPS3 isoform 2 (UniProt Q9UNS2) -0.303, COX7B (UniProt P24311) -0.148, CCM2 isoform 2 (UniProt Q9BSQ5) 0.008, CRTC1 isoform 2 (UniProt Q6UUV9) -0.035, CDK5 (UniProt Q00535) 0.031, C15orf41 (UniProt Q9Y2V0) 0.015, C6orf120 (UniProt Q7Z4R8) -0.035, C9orf72 (UniProt Q96LT7) -0.139, C19orf54 (UniProt Q5BKX5) -0.118, CDK19 (UniProt Q9BWU1) 0.057, CASP9 (UniProt P55211) 0.107, CRTC3 (UniProt Q6UUV7) -0.093, CCNC (UniProt P24863) 0.105, CCNDBP1 (UniProt O95273) -0.074, CIR1 (UniProt Q86X95) -0.156, CDK8 (UniProt P49336) 0.041, COX17 (UniProt Q14061) 0.029, CRYM-AS1 (UniProt A6NIL9) 0.161, CORO2A (UniProt Q92828) 0.063, CSNK1D (UniProt P48730) 0.081, CDCA2 (UniProt Q69YH5) -0.009, CMTM3 (UniProt Q96MX0) 0, CDK17 isoform 2 (UniProt Q00537) -0.098, CDKN1B (UniProt P46527) -0.176, CAB39L (UniProt Q9H9S4) -0.013, CLN8 (UniProt Q9UBY8) -0.001

Compound: CCCS(=O)(=O)Nc1ccc(F)c(C(=O)c2c[nH]c3ncc(Cl)cc23)c1F
Test: as above
Summary of the method: as §1

log2 fold change, inactive:
CFAP36 isoform 2 (UniProt Q96G28) 0.012, CHPT1 (UniProt Q8WUD6) 0.051, CENPE (UniProt Q02224) -0.108, C22orf39 (UniProt Q6P5X5) 0.205, CASP10 isoform 4 (UniProt Q92851) 0.014, COPS3 isoform 2 (UniProt Q9UNS2) -0.14, COX7B (UniProt P24311) 0.136, CCM2 isoform 2 (UniProt Q9BSQ5) 0.009, CCNT2 (UniProt O60583) -0.031, CRTC1 isoform 2 (UniProt Q6UUV9) 0.051, CDK5 (UniProt Q00535) 0.058, C15orf41 (UniProt Q9Y2V0) 0.032, CCDC167 (UniProt Q9P0B6) -0.034, C6orf120 (UniProt Q7Z4R8) 0.069, C9orf72 (UniProt Q96LT7) -0.038, C19orf54 (UniProt Q5BKX5) 0.077, CDK19 (UniProt Q9BWU1) -0.026, CASP9 (UniProt P55211) 0.111, CRTC3 (UniProt Q6UUV7) 0.144, CIR1 (UniProt Q86X95) -0.129, CDK8 (UniProt P49336) 0.044, CHAF1A (UniProt Q13111) 0.026, CORO2A (UniProt Q92828) 0.054, CSNK1D (UniProt P48730) -0.047, CDCA2 (UniProt Q69YH5) -0.043, CMTM3 (UniProt Q96MX0) 0.001, CDK17 isoform 2 (UniProt Q00537) -0.085, CDKN1B (UniProt P46527) -0.048, CAB39L (UniProt Q9H9S4) -0.001, CHST10 (UniProt O43529) -0.015, CLN8 (UniProt Q9UBY8) -0.109

Compound: CCCc1cc(C)[nH]c(=O)c1CNC(=O)c1cc(-c2ccnc(N3CCN(C)CC3)c2)cc2c1cnn2C(C)C
Test: as above
Summary of the method: as §1

log2 fold change, inactive:
CFAP36 isoform 2 (UniProt Q96G28) -0.061, CHPT1 (UniProt Q8WUD6) 0.047, C22orf39 (UniProt Q6P5X5) 0.017, CASP10 isoform 4 (UniProt Q92851) 0.034, COPS3 isoform 2 (UniProt Q9UNS2) -0.162, COX7B (UniProt P24311) -0.188, CCM2 isoform 2 (UniProt Q9BSQ5) 0.052, CCNT2 (UniProt O60583) 0.211, CDK5 (UniProt Q00535) 0.078, CCDC167 (UniProt Q9P0B6) 0.022, C9orf72 (UniProt Q96LT7) 0.007, CDK19 (UniProt Q9BWU1) -0.109, COG2 (UniProt Q14746) -0.59, CCNC (UniProt P24863) -0.086, CCNDBP1 (UniProt O95273) -0.091, CIR1 (UniProt Q86X95) 0.047, CDK8 (UniProt P49336) -0.081, COX17 (UniProt Q14061) 0.025, CHAF1A (UniProt Q13111) -0.097, CRYM-AS1 (UniProt A6NIL9) -0.049, CORO2A (UniProt Q92828) 0.026, CSNK1D (UniProt P48730) 0.015, CDCA2 (UniProt Q69YH5) -0.027, CMTM3 (UniProt Q96MX0) -0.024, CDK17 isoform 2 (UniProt Q00537) 0.042, CDKN1B (UniProt P46527) 0.057, CHST10 (UniProt O43529) -0.097, CLN8 (UniProt Q9UBY8) -0.132

log2 fold change, active:
CRTC3 (UniProt Q6UUV7) -0.543
